From paper PMC5540273 (PLoS ONE, 2017)
Where two headings read alike, the source gives them in different places.

Experiments:
[1] = test system: T1, NIM1; settings: concentration: 1 μM, replicates: in singlicate; n = 1
T1 construct: gene MGC42105

[2] = test system: NLK; settings: concentration: 1 μM, replicates: in singlicate; n = 1
[3] = test system: T2, OSR1; settings: concentration: 1 μM, replicates: in singlicate; n = 1
T2 construct: gene OXSR1

[4] = test system: PAK1; settings: concentration: 1 μM, replicates: in singlicate; n = 1
[5] = test system: PAK2; settings: concentration: 1 μM, replicates: in singlicate; n = 1
[6] = test system: PAK3; settings: concentration: 1 μM, replicates: in singlicate; n = 1
[7] = test system: PAK4; settings: n = 1
[8] = test system: PAK6; settings: n = 1
[9] = test system: PAK7; settings: concentration: 1 μM, replicates: in singlicate; n = 1
[10] = test system: T3, PCTK1; settings: concentration: 1 μM, replicates: in singlicate; n = 1
T3 construct: gene CDK16

[11] = concentration: 1 μM, replicates: in singlicate
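Note: KINOMEscan kinase panel screen.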

| Structure (SMILES) | %Inh [1] [%] | %Inh [2] [%] | %Inh [3] [%] | %Inh [4] [%] | %Inh [5] [%] | %Inh [6] [%] | %Inh [7, 11] [%] | %Inh [8, 11] [%] | %Inh [9] [%] | %Inh [10] [%] | %Inh ([7]; 1 µM) [%] | %Inh ([8]; 1 µM) [%] |
| --- | --- | --- | --- | --- | --- | --- | --- | --- | --- | --- | --- | --- |
| COC(=O)Nc1nc2ccc(Oc3ccc(NC(=O)Nc4cc(C(F)(F)F)ccc4F)cc3)cc2n1C.Cl [GW692089] | 32 | 8 | 0 | 0 | 0 | 6 | 0 | 0 | 0 | 0 |  |  |
| Cc1ccc(S(=O)(=O)Nc2ccc(Nc3nccc(Nc4cccc5[nH]ncc45)n3)cc2)cc1 [GSK581271] | 26 | 56 | 13 | 14 | 12 | 35 | 0 | 18 | 0 | 2 |  |  |
| COc1cc(Nc2nccc(N3CCC(NC(=O)c4cc5ccccc5s4)C3)n2)cc(OC)c1OC (stereo not shown) [GSK1379760] | 6 | 0 | 2 | 4 | 2 | 9 | 0 | 0 | 0 | 0 |  |  |
| Cn1cc(-c2[nH]c3cc(NC(=O)[C@H](N)C4CCCCC4)cc4c3c2C=NNC4=O)cn1 | 96.8 | 0 | 17 | 27 | 25 | 83 | 99.5 | 99.2 | 97.9 | 8 |  |  |
| CCn1c(-c2nonc2N)nc2c(C#CC(C)(C)O)ncc(OCCCCN)c21.O=C(O)C(F)(F)F.O=C(O)C(F)(F)F [GSK507274] | 29 | 0 | 40 | 81 | 88 | 49 |  |  | 99 | 8 | 98.1 | 89 |
| Cc1cccc(Nc2nc(N[C@H]3CCNC3)ncc2C(N)=O)c1.Cl [GSK2197149] | 11 | 0 | 18 | 38 | 70 | 66 | 95.8 | 78 | 98 | 14 |  |  |
| CC(C)(C)c1ccc2nccc(Nc3cccc(O)c3)c2c1 [GW856795] | 30 | 0 | 0 | 0 | 0 | 0 | 23 | 0 | 2 | 0 |  |  |
| c1ccc(Oc2ccc(Nc3ccnc4cc(-c5ccc(CNCCN6CCOCC6)o5)ccc34)cc2)nc1 [GW567145] | 20 | 12 | 2 | 0 | 0 | 3 | 0 | 0 | 0 | 0 |  |  |
| COc1cccc(C2=C(Nc3ccc(Cl)c(C(=O)O)c3)C(=O)NC2=O)c1 [SB-390769] | 100 | 22 | 100 | 30 | 28 | 0 | 0 | 6 | 1 | 0 |  |  |
| Cl.Cl.NCC(NCc1ccc(-c2ccnc3[nH]ccc23)s1)c1ccccc1 (stereo not shown) [GSK1321565] | 0 | 8 | 10 | 0 | 0 | 69 | 0 | 2 | 0 | 0 |  |  |
